Screens from PubChem BioAssay.
HDAC3 inh: blocks human histone deacetylase 3. recombinant HDAC3, fluorogenic peptide/trypsin coupled, fluorescence. inhibition, % at 8.3 µM. 0.15% of 320,000 active; in the data active = inhibition above about 26%, passing the limit was not always enough
Target sequence (O15379 whole entry, looked up): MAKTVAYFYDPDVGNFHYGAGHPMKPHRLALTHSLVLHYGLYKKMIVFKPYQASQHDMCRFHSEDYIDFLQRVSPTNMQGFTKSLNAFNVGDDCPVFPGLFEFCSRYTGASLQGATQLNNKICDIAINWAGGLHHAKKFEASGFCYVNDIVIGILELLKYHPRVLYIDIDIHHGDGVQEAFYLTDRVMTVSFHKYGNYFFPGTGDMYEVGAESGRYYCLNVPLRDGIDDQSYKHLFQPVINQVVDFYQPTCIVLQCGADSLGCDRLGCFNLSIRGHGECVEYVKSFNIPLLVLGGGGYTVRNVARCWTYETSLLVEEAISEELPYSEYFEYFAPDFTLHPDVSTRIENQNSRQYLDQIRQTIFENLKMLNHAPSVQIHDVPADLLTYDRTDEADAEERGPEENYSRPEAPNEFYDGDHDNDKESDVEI
H9c2 protect: modulators protecting cardiomyocytes from myocardial damage | H9c2 cardiomyocytes, H2O2 injury protection, ATPLite, 2 h | 0.63% of 360,000 active | protection from H2O2 cell death, % at 20 µM;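 active = compounds giving at least 50% protection of heart cells from peroxide-induced death in the single-dose screen, raw or plate-pattern-corrected value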;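 also: 0% = DMSO wells with peroxide and 100% = DMSO wells without peroxide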
GRK2 aptamer HTS: blocks RNA aptamer binding to human GRK2 | P25098 | bead flow cytometry, FAM-aptamer displacement from GRK2 | inhibition of aptamer binding, % at 10 µM | 0.59% of 330,000 active | AID 488847;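 active = inhibition of aptamer binding above 40%, roughly 3 SD of noise, on plates passing a quality check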;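 also: median bead fluorescence of bound FAM aptamer so fluorescent compounds give negative values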
Neddylation inh: cullin neddylation inhibition. P61081+Q13564. TR-FRET cullin neddylation, biochemical. AID 651699. 0.58% of 360,000 active. inhibition, % at 25 µM; in the data active = inhibition above about 36%
GRK2 CP1: confirmation of human GRK2 inhibitors displacing RNA aptamer | shares compounds with GRK2 aptamer HTS | bead-bound GRK2, FAM-aptamer displacement, flow cytometry | aptamer displacement, % at 10 µM | 4% of 2,000 active;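 active = aptamer displacement above 40%, near three times the noise of non-fluorescent compounds, on plates passing quality checks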;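 also: negative values mostly reflect intrinsic compound fluorescence rather than true enhancement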
Aptamer quench 1: fluorescent aptamer quenching in GRK2 counter-screen dose response; shares compounds with GRK2 aptamer HTS; Fluorescent RNA aptamer beads, flow cytometry; stronger effect = higher value; 110 tested, under 10 active; AID 504521; fluorescence change (kMESF span), kMESF (no concentration beside the values);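 active = compounds whose bead fluorescence drops by more than 37 kMESF across the dose range, marking them as dye quenchers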
FAM quench CP1: quenches fluorescent RNA aptamer, GRK2 hit artifact. shares compounds with GRK2 aptamer HTS. Carboxyfluorescein RNA aptamer on beads, flow cytometry quenching; stronger effect = lower value. fluorescence response (% of DMSO), % at 10 µM. 2,000 tested, under 10 active. AID 504580;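 active = compounds that quench the bead-bound fluorescent RNA probe, cutting fluorescence to under half of the solvent control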;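 also: counterscreen run without GRK2 so only probe quenching by compound is measured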
GRK2 confirm 2: confirmation of human GRK2 inhibitors binding RNA aptamer site. bead-bound GRK2, FAM-aptamer displacement, flow cytometry. AID 504782. 360 tested, under 10 active. shares compounds with GRK2 aptamer HTS. inhibition of aptamer binding, % at 10 µM;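 active = inhibition of aptamer binding above 40%, about triple the noise seen with nonglowing compounds, on plates passing quality control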;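 also: negative values mostly come from compounds that fluoresce themselves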
FAM quench SP: quenches fluorescent RNA aptamer, GRK2 hit artifact. shares compounds with GRK2 aptamer HTS. carboxyfluorescein RNA aptamer beads, flow cytometry quenching; stronger effect = lower value. fluorescence response vs DMSO, % at 10 µM. 360 tested, under 10 active. AID 588494;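 active = response vs DMSO under 50%, meaning signal dropped by over half, treated as fluorescence quencher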;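 also: labelled aptamer on streptavidin beads without GRK2 as a quench counter-screen; 100% = bead fluorescence of DMSO wells and lower means quenching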
The depositor's hits bear a star; x = no result shown. A selection: hits, their analogues and other compounds. The true share with any hit is near 1.8%.

SMILES	HDAC3 inh	H9c2 protect	GRK2 aptamer HTS	Neddylation inh	GRK2 CP1	FAM quench CP1	others
O=C(Nc1ccc(Cl)cn1)C1CCN(c2ncnc3c2nc2n3CCCCC2)CC1	4	-11	55*	0	-4	107
CCC(C)(C)n1nnnc1C(c1ccc2ncccc2c1)N1CCN(c2nc3ccccc3s2)CC1 (stereo unspecified)	-1	0	25	-108	3	75
CCC1CCCCN1CCCNC(=O)c1c(O)nc2cc(C)ccn2c1=O (stereo unspecified)	-3	-2	0	30	x	x
COc1ccc(C(=O)Nc2ccccc2NC(=O)c2ccco2)cc1OC	3	30	44*	-1	3	97
Cc1cccc(N2CCN(C(=O)c3nn(C)c4c3CS(=O)(=O)c3ccccc3-4)CC2C)c1 (stereo unspecified)	1	5	0	4	x	x
Cc1ccc2nc(SCC(=O)Nc3cccc(F)c3)nc(=O)n2c1	x	-13	100*	-3	1	99
CC(C)C(C)NC(=O)CSc1ccc(S(=O)(=O)N2CCOCC2)cn1 (stereo unspecified)	x	0	61*	-14	0	100
O=C(CSc1ccccc1)Nc1ccc(-c2nc3ccccc3[nH]2)cc1	-5	-7	100*	15	x	x	GRK2 confirm 2=12;FAM quench SP=101
Cc1nnc(SCc2ccc(CC(=O)O)cc2)o1	-7	-3	54*	0	3	102
O=C1CSc2ccc(S(=O)(=O)NCc3ccccc3Cl)cc2N1	3	-5	3	0	x	x
c1coc(-c2nnc(-c3ccco3)nn2)c1	11	-7	88*	4	6	103
Cc1ccc(NC(=O)Nc2ccc3c(c2)nc(C)n3C)cc1	1	-24	2	-4	x	x
Cc1ccc(C(=O)Nc2cccc(S(=O)(=O)N3CCCCC3)c2)cc1[N+](=O)[O-]	-4	-13	0	-40	x	x
CC[C@@H](C)[C@H](NC(=O)OC(C)(C)C)c1nnc(S(=O)(=O)Cc2cc(C)ccc2C)o1	17	-40	0	9	x	x
Cc1cc(OCc2cc(C(=O)N3CCC(Oc4cccnc4)CC3)no2)cc(C)c1Cl	-6	-14	0	-6	x	x
Cn1ccnc1C(OC(=O)c1ccccc1)C(F)(F)F (stereo unspecified)	6	8	6	2	2	94
COc1cccc(C2(O)CCN(C(=O)C(C)C)CC2)c1	-6	4	55*	0	1	100
Cc1ccc(C(=O)NNC(=O)c2cc(C)nc3ccccc23)cc1	0	-14	1	-25	x	x
C=C(C)C(=O)Nc1cccc(C2=NOC3(C2)C[C@@H](C(N)=O)N(C(=O)CCCCC)C3)c1 (stereo partly specified)	1	x	98*	x	90*	99	Aptamer quench 1=-0.2
Cc1ccccc1NS(=O)(=O)c1cc(C(=O)Nc2cccc(N(C)S(C)(=O)=O)c2)ccc1C	-5	11	16	5	-1	101
CC(C)(C)n1cnc2cc(NCc3ccc(Br)cc3)ccc21	1	-9	0	11	-5	96
O=C(NC1CCCc2ccccc21)C1CCN(c2nnc(-n3cccc3)s2)CC1 (stereo unspecified)	6	-11	0	-9	-3	98
COc1cc(/C=N/NC(=O)c2cc(-c3ccco3)nc3ccccc23)cc(OC)c1O	-5	25	3	-6	x	x
Cc1ccc2nc(NC(=O)c3ccco3)sc2c1	9	-34	3	33	x	x
CCCS(=O)(=O)NC(=O)C1(C)CCN(C(=O)c2ccc(OC(F)F)cc2)C1 (stereo unspecified)	x	6	x	-11	x	x
SMILES	HDAC3 inh	H9c2 protect	GRK2 aptamer HTS	Neddylation inh	GRK2 CP1	FAM quench CP1	others
O=C(O)C1CC=CCC1C(=O)Nc1ccc2c(c1)OCCO2 (stereo unspecified)	-1	8	24	2	x	x	GRK2 confirm 2=12;FAM quench SP=99
CC1(C(=O)N2CC3(CC(c4cccc(NC(=O)CC(c5ccccc5)c5ccccc5)c4)=NO3)C[C@@H]2C(N)=O)CC1 (stereo partly specified)	5	13	0	-2	x	x	GRK2 confirm 2=6;FAM quench SP=99
O=C(O)[C@H](Cc1ccccc1)NC(=O)N1CCN(c2ccc(F)cc2)CC1	0	-1	93*	7	1	102
O=C(COc1cccc(F)c1)NNC(=O)Cc1ccc(S(=O)(=O)N2CCOCC2)s1	14	-2	46*	1	0	95
O=c1sc2ccccc2n1Cc1ccccc1	2	-1	85*	-1	-1	95
Cc1ccccc1SCC(=O)NCC(c1ccc(F)cc1)N1CCOCC1 (stereo unspecified)	-5	0	45*	-19	x	x	GRK2 confirm 2=-14;FAM quench SP=90
Cc1ccc(OCC(=O)NCCC2=CCCCC2)cc1	-3	9	0	-2	x	x
C=C(C)C(=O)Nc1cccc(C2=NOC3(C2)C[C@@H](C(N)=O)N(C(=O)c2cc([N+](=O)[O-])cc([N+](=O)[O-])c2)C3)c1 (stereo partly specified)	5	-2	79*	-61	57*	97	Aptamer quench 1=8.5
S=C(NCCCN1CCN(CCCNC(=S)NC2CCCCC2)CC1)NC1CCCCC1	x	-9	x	6	x	x
Cc1cc(C)c(NC(=O)c2cccc(NC(=O)c3ccco3)c2)c(C)c1	0	3	4	4	x	x
CN(Cc1ccccc1)C(=O)CCS(=O)(=O)c1ccc2c(c1)NC(=O)CS2	3	2	5	-1	x	x	GRK2 confirm 2=5;FAM quench SP=100
CCOC(=O)C1=CCC2C(=O)N(CC)C(=O)C12 (stereo unspecified)	x	7	x	1	x	x
COc1ccc(Cc2nc3ccc(C(=O)NCCc4ncccc4C)cc3o2)cc1OC	x	8	x	-12	x	x
CC(=O)NN1CCc2cc3ccc(C)cc3nc21	-11	-3	90*	x	-10	96
O=C(Nc1cccc(-c2ccc(N3CCOCC3)nn2)c1)c1ccccc1	-6	-13	0	4	19	100	Aptamer quench 1=-1.6
NNC(=O)CCC(=O)Nc1ccccc1	-2	7	0	-4	x	x
Cc1cc(C)cc(NC(=O)CSc2nnc(-c3cc(C)[nH]n3)n2N)c1	3	-4	3	1	x	x
COCCCNCCOCCOc1ccc(C)cc1Br	x	-2	100*	-8	x	x	GRK2 confirm 2=-10;FAM quench SP=101
